Inconclusive results are not listed. A call without a number means that no potency is given here. Activity calls are given as the source filed them. Calls come from the whole dose curve; as a rule, active = well fitted cell-killing curve with a large enough effect in the repeat runs; inconclusive = weak or mixed curves, or effect the other way; inactive = flat fitted curve, though single readings scatter.

In PubChem BioAssay (Tox21) one finds Potency and viability change, negative = cytotoxic data, which are given here for 40 compounds.
Potency is the fitted concentration of half-maximal effect.

A short description of this test: qHTS assay to identify small molecule agonists of the sonic hedgehog signaling (Shh) pathway - cell viability counter screen (AID 1259366). Note: nearly all actives have a fitted effect of over 50% in size. The conditions noted are these: NIH/3T3 Gli1-Luc viability, CellTiter-Fluor, 24 h; series mostly up to 92.4 µM. The source says: National Center for Advancing Translational Sciences [NCATS]
NIH Chemical Genomics Center [NCGC]
U.S. Environmental Protection Agency [EPA]
National Institutes of Environmental Health Sciences [NIEHS]
National Toxicology Program [NTP]
U.S. Food and Drug Administration [FDA]
The sonic hedgehog (Shh) pathway is essential for normal embryonic development. Dysregulation of the Shh pathway can cause severe developmental defects in organs. Therefore chemicals that interfere with the pathway are potential developmental toxicants. A cell line designated 3T3Gli1-Luc (DMB/OARSA/CFSAN/FDA, Laurel, MD), a NIH/3T3 derived clone containing stably integrated Gli1-Luc reporter is used to detect chemical interference of the Shh pathway, by changes in the expression of the firefly Luc gene under the control of the Gli1 transcriptional response element. This cell line was used to screen Tox21 libraries for identifying and prioritizing the potential developmental toxicants that interfere Shh pathway. The cytotoxicity of the compounds was tested in parallel by measuring the cell viability using CellTiter-Fluor assay system (Promega, Madison, WI) in the same wells.
Tox21 Assay Protocol Summary:
3T3 Gli1-Luc cells were dispensed at 2,000 per well in 5uL of culture medium into white solid bottom 1536-well plates (Greiner Bio-One, Monroe, NC) using a Multidrop Combi (Thermo Scientific, Waltham, MA) dispenser. The assay plates were incubated at 37 C and 5% CO2 for 4hr, and then 23nL of compounds dissolved in DMSO and positive control were transferred using a Pintool station (Wako, San Diego, CA). The assay plates were incubated at 37C and 5% CO2 for 24hr. For viability read, after 23hr of compound treatment, 1uL of CellTiter-Fluor reagent (Promega Corporation, Madison, WI) was added to each well of the assay plates using Flying Reagent Dispenser (FRD, Aurora Discovery, San Diego, CA) and incubated the assay plates at 37C for 1hr. The fluorescence signal was quantified using a ViewLux plate reader (Perkin Elmer, Shelton, CT).
`CCC(C)c1ccccc1` (stereo not given): the Potency result was “inactive”. Turning to `C#CC(O)CCC` (stereo not given), the Potency entry is “inactive”. Consider `CCCC(C)CCC(C)=O` (stereo not given), for which the Potency entry is “inactive”. Turning to `OCCCCl`, the Potency entry was “inactive”. Still for that read-out and setting: then `CC(=O)OC(OC(C)=O)c1ccc([N+](=O)[O-])o1`, with 22.1 µM (active). For `COc1cc(C(C)C)c2c(c1)S(=O)(=O)N(COc1cc(=O)n3cccc(OCCN4CCCCC4)c3n1)C2=O`, the viability change, negative = cytotoxic is -0.671% [at 19 µM] (inactive).

Regarding `CC=O`, the Potency is 28.6 µM (active). Take `CCOC(OCC)C(=O)c1ccccc1`: the Potency entry is “inactive”.

Take `O=C1NCCN1CCN1CCC(c2cn(-c3ccc(F)cc3)c3ccc(Cl)cc23)CC1`: the Potency is 18.8 µM (active). With `N[C@@H](CSSC[C@H](N)C(=O)O)C(=O)O`, the viability change, negative = cytotoxic is 13.4% [at 0.349 µM] (inactive). In the case of `C=C/C=C/C=C/CCCCC`, the viability change, negative = cytotoxic is -4.32% [at 19 µM] (inactive). Take `O=C(O)c1cccc(Cl)n1`: the Potency entry was “inactive”. Consider `CCC(C)(C)c1cc(O)c(C(C)(C)CC)cc1O`, for which the Potency entry was “inactive”. Turning to `OCCCc1cccnc1`, the Potency entry is “inactive”. Take `Oc1cc2ccccc2cc1O`: the Potency entry is “inactive”. Still for that read-out and setting: then `OCCC(O)CO` (stereo not given), with “inactive”; and `CCc1ccc(O)c(C(C)(C)C)c1`, with “inactive”. Consider `O=C1OC(OC(=O)c2cccnc2Nc2cccc(C(F)(F)F)c2)c2ccccc21` (stereo not given), for which the Potency result is “inactive”.

As to `CCc1cccc(C)c1`, the Potency result was “inactive”. On to `Brc1ccccn1`, for which the Potency entry is “inactive”. Turning to `CC(C)CCOCCC(C)C`, the Potency result is “inactive”. For `CC(O)C#CC(C)O` (stereo not given), the Potency is 53.9 µM (active).

Consider `CN(C)CCN1CCOCC1`, for which the Potency entry was “inactive”.

For the compound `NC(=O)c1ccccc1N`, the Potency entry is “inactive”. In the case of `CCCCCCCCCCCCCCNCCO`, the Potency entry is “inactive”. Turning to `SCCCCCCCCS`, the Potency result is “inactive”. For `CO[Si](CCCNCCNCCN)(OC)OC`, the Potency result was “inactive”. In the case of `CCCCCCCC/C=C\CCCCCCCC(=O)N(C)CC(=O)O`, the Potency entry was “inactive”.

Consider `CC(=O)O[C@@H]1C[C@@H]2CC[C@@]1(C)C2(C)C`, for which the Potency result is “inactive”. Same read-out and setting: then `C[C@]12CC[C@H]3C(=CCc4cc(O)ccc43)[C@@H]1CCC2=O`, with “inactive”; and `C=C(C)C(=O)OCCC[Si](Cl)(Cl)Cl`, with “inactive”; and `Clc1ccc(C(c2ccccc2Cl)C(Cl)Cl)cc1` (stereo not given), with “inactive”.

Turning to `C/C=C/c1ccc(OC)c(OC)c1`, the Potency entry was “inactive”. `CCCCCCCCCCCCOC(=O)c1cc(O)c(O)c(O)c1`: the Potency was 43.1 µM (active). On to `CN1[C@@H]2CC[C@@H]1CC(OC(=O)C(CO)c1ccccc1)C2` (stereo not given in full), for which the Potency entry is “inactive”.

Take `CS(C)(=O)=O`: the Potency result is “inactive”. In the case of `c1cc2c3c(c1)ccc1cccc(c13)C2`, the Potency entry is “inactive”. On the same count and under the same terms, the same measure for `CC(C)=CC1CC(C)CCO1` (stereo not given): “inactive”; for `Cc1ccc2ccc3cccc4ccc1c2c34`: “inactive”. For `O=C(O)CCn1c2c(c3ccccc31)C[C@H](NS(=O)(=O)c1ccc(F)cc1)CC2`, the Potency result was “inactive”.
